Inconclusive results are not listed. Where a call stands in place of a potency, no number is given. A number with no mark means an inactive call. Calls of active or inactive are those of the source. Calls follow the shape of the full dose curve.
experiment: qHTS assay for small molecules that induce genotoxicity in human embryonic kidney cells expressing luciferase-tagged ATAD5 - cell viability (AID 651634); details: HEK293T ATAD5-luc cells viability, CellTiter-Fluor, 15.5 h; series mostly up to 83.3 µM; also: nearly all actives have a fitted effect of over 25% in size
Text: National Center for Advancing Translational Sciences [NCATS]
NIH Chemical Genomics Center [NCGC]
U.S. Environmental Protection Agency [EPA]
National Institutes of Environmental Health Sciences [NIEHS]
National Toxicology Program [NTP]
U.S. Food and Drug Administration [FDA]
Enhanced Level of Genome Instability Gene 1 (ELG1; human ATAD5) protein levels increase in response to various types of DNA damage. Using a luciferase reporter-gene tagged with ElG1, a cell-based assay [developed by Kyungjae Myung, NHGRI, NIH] was used to measure the induction of ATAD5 in human embryonic kidney cells (HEK293T). So, increase in luciferase activity can be used to identify the compounds that cause genetic stress. In addition to genotoxicity, these cells were also used to test for cytotoxicity by measuring the protease activity within live cells.
Tox21 Assay Protocol Summary:
For cytotoxicity screening, 2,000 cells in 5 uL/well were dispensed into white, solid-bottom 1536-well plates using a Multidrop Combi (Thermo Scientific) dispenser. Following transfer of 23 nL compound or DMSO vehicle by a pin tool, the plates were incubated 15.5 hr at 37C and 5% CO2. 1 ul CellTiter-Fluor reagent (Promega, Madison, WI) was then added to each plate and following 30 min incubation at 37C, fluorescence intensity was quantified on a ViewLux CCD-based plate reader.

Structure (SMILES) | Potency | activity, negative = cytotoxicity
O=C(O)c1cccnc1Nc1cccc(C(F)(F)F)c1 | inactive | –
CC(C)(Cc1c[nH]c2ccccc12)NCC(O)COc1ccccc1C#N (stereo not given) | inactive | –
CC/C=C/CCO | inactive | –
O=C(c1ccc(Cl)cc1)c1ccc(Cl)cc1 | inactive | –
CCc1c(C)[nH]c2c1C(=O)C(CN1CCOCC1)CC2 (stereo not given) | inactive | –
CC(C)Cc1nccs1 | inactive | –
C=CC(=O)NC(C)(C)C | inactive | –
CC(C)Oc1ccccc1O | inactive | –
CCCCCCCCCCCC(=O)OCC | inactive | –
CC1(C)C(=O)NC(=O)N1CO | inactive | –
Cc1nc(C)c(C)nc1C | inactive | –
CCC(CC)C(=O)O | inactive | –
COC(=O)c1cc(Cl)ccc1[N+](=O)[O-] | inactive | –
C/C(=C(\CCO)SS/C(CCO)=C(\C)N(C=O)Cc1cnc(C)nc1N)N(C=O)Cc1cnc(C)nc1N | inactive | –
CCCCCCCCS | inactive | –
CCCCCCCCC(=O)OCC(C)OC(=O)CCCCCCCC (stereo not given) | inactive | –
OCCCO | inactive | –
CCC(=O)O[C@@H]1C[C@H]2CC[C@]1(C)C2(C)C | inactive | –
CC/C=C\CCO | inactive | –
CCCCCCCCCCCCN1CCOCC1 | inactive | –

Structure (SMILES) | Potency | activity, negative = cytotoxicity
CCOc1ccc2c(c1)C(C)CC(C)(C)N2 (stereo not given) | inactive | –
Oc1ccc(CCNCCCCCCNCCc2ccccc2)cc1O | inactive | –
COc1ccc(/C=C/c2cc(OC)cc(=O)o2)cc1 | inactive | –
CC(C)(C)c1ccc(CCC=O)cc1 | inactive | –
COC(=O)Cc1cccc2ccccc12 | inactive | –
CCN(CCCCOC(=O)c1ccc(OC)c(OC)c1)C(C)Cc1ccc(OC)cc1 (stereo not given) | inactive | –
C1=COCCC1 | inactive | –
Clc1cccc(C(c2ccc3nc[nH]c3c2)n2ccnc2)c1 (stereo not given) | inactive | –
O=C(O)CCc1nc2ccccc2[nH]1 | inactive | –
CCCCCCCCCCCCCCCCN | inactive | –
CC[C@H](NC(C)C)[C@H](O)c1ccc(O)c2[nH]c(=O)ccc12 | inactive | –
CCCCCCC/C=C/C=O | inactive | –
COc1ccc(CN(CCN(C)C)c2ncccn2)cc1 | inactive | –
CCCCCCCCCCCCCCCCCCCl | – | -17.2% [at 8.08 µM]
NC(=O)c1cc[n+](CC2=C(C(=O)[O-])N3C(=O)[C@@H](NC(=O)Cc4cccs4)[C@H]3SC2)cc1 | inactive | –
Cc1ccc(NC=O)c(C)c1 | inactive | –
FC(F)(Cl)C(F)(Cl)Cl | inactive | –
CCc1ccc(C(=O)C(C)CN2CCCCC2)cc1 (stereo not given) | inactive | –
C=C[Si](OCC)(OCC)OCC | inactive | –
Cc1c(Cl)cccc1[N+](=O)[O-] | inactive | –

From PubChem BioAssay (Tox21)
